Here are results for 7 molecules from PubChem BioAssay (Tox21).

Experiment [1] can be described thus: qHTS assay to identify small molecule antagonists of the sonic hedgehog signaling (Shh) pathway (AID 1259369; calls by dose curve; note: nearly all actives have a fitted effect of over 45% in size; note: potency is the fitted concentration of half-maximal effect). Put shortly: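 Conditioned medium drives Shh signalling in 3T3Gli1-Luc cells; compounds in DMSO co-applied, 24hr at 37 C, then luciferase luminescence.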
On the technique in general: Quantitative high-throughput screening tests each substance at several concentrations.

Experiment [2] addresses Estrogen receptor beta (Homo sapiens) (UniProt Q92731). The experiment in a line: qHTS assay to identify small molecule agonists of the estrogen receptor beta (ER-beta) signaling pathway (AID 1259377; active = well fitted activation curve with a large enough effect in the signal ratio in the repeat runs, not every such curve was filed as active; the % refers to the signal ratio). Put shortly: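 qHTS in ER-beta-UAS-bla HEK293T cells: 6 hr settling, then 16 hr compound at 37C, then LiveBLAzer substrate 2 h at RT before fluorescence reading.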
Experiment [3] shares this target. The experiment in a line: qHTS assay to identify small molecule antagonists of the estrogen receptor beta (ER-beta) signaling pathway (AID 1259378; active = well fitted inhibition curve with a large enough effect in the signal ratio in the repeat runs, not every such curve was filed as active; the % refers to the signal ratio; note: potency is the fitted concentration of half-maximal effect). An outline of the steps: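 Antagonist mode: compounds added to beta-lactamase reporter HEK293T ER-beta-UAS cells stimulated with E2 (1nM final), 16 hr at 37C. LiveBLAzer B/G FRET substrate, 2 hours room temperature, fluorescence read-out.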

Experiment [4] is described as follows: qHTS assay to identify small molecule agonists of the androgen receptor (AR) signaling pathway in the presence of an antagonist - cell viability counter screen (AID 1259379). Note: nearly all actives have a fitted effect of over 25% in size. Note: potency is the fitted concentration of half-maximal effect. Put shortly: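 A CellTiter-Fluor read-out measured viability of MDA-kb2 reporter cells (MMTV promoter with AR and GR response elements). Treatment: nilutamide 3.0uM final with compounds at 15 concentrations, 16 hr, 37C, 0% CO2.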

The nature of experiment [5]: qHTS assay to identify small molecule agonists of the estrogen receptor beta (ER-beta) signaling pathway - cell viability counter screen (AID 1259380). Note: nearly all actives have a fitted effect of over 30% in size. Note: potency is the fitted concentration of half-maximal effect. An outline of the steps:
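Cells used were ER-beta-UAS-bla HEK293T in medium with 2% charcoal-stripped FBS. They were treated for 16 hr at 37C. Viability came from CellTiter-Glo luminescence.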

The nature of experiment [6]: qHTS assay to identify small molecule antagonists of the estrogen receptor beta (ER-beta) signaling pathway - cell viability counter screen (AID 1259382). Note: nearly all actives have a fitted effect of over 55% in size. Note: potency is the fitted concentration of half-maximal effect. Put shortly: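 Agonist-stimulated (1nM E2) ER-beta-UAS-bla HEK293T cells are incubated with library compounds for 16 hr at 37C. Cell viability is then assessed in the reporter-assay wells by adding CellTiter-Glo and reading luminescence after 30 min.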

The target in experiment [7] is Estrogen receptor (Homo sapiens) (UniProt P03372). Briefly: qHTS assay to identify small molecule agonists of the estrogen receptor alpha (ER-alpha) signaling pathway in the presence of an antagonist (AID 1259383; calls by dose curve; note: top concentration of the series differs between compounds; nearly all actives have a fitted effect of over 15% in size). An outline of the steps: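 Using VM7Luc4E2 cells seeded 24hr before treatment, antagonist ICI-182,780 (10.0nM final) was added, followed by compounds at 15 concentrations. Plates incubated 22hr; ONE-Glo luminescence quantified reporter activity.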

Experiment [8] in a line: qHTS assay to identify small molecule agonists or antagonists of the thyroid stimulating hormone receptor (TSHR) signaling pathway - wild type cell line counter screen (AID 1259384; calls by dose curve). Put shortly:
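Counter screen in untransfected Hek293: compounds (15-point titration, triplicate) plus phosphodiesterase inhibitor Ro20-1724 added after 18 h plating; 30 min RT. Intracellular cAMP via competitive d2/cryptate immunoassay, 1 h incubation.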

Experiment [9] concerns the target Thyrotropin receptor (Homo sapiens) (UniProt P16473). The experiment in a line: qHTS assay to identify small molecule antagonists of the thyroid stimulating hormone receptor (TSHR) signaling pathway (AID 1259385; calls by dose curve; note: nearly all actives have a fitted effect of over 20% in size). Put shortly:
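Antagonist mode: compound-treated TSHR-expressing HEK293 cells were stimulated with 1.5 ng/mL TSH (final) in presence of Ro20-1724 for 30 min at RT. HTRF cAMP detection after 1 h; each compound tested at 15 concentrations, triplicate.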

Experiment [10] is described as follows: qHTS assay to identify small molecule agonists of the estrogen receptor alpha (ER-alpha) signaling pathway in the presence of an antagonist - cell viability counter screen (AID 1259386).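 Note: series mostly up to about 92 µM; cells exposed to compounds for 22 h at 37 °C before the viability read; nearly all actives have a fitted effect of over 30% in size.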 An outline of the steps:
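ICI-182,780 at 10.0nM final accompanies the compound titration (15 concentrations, 22hr, 37C) on VM7Luc4E2 cells. The CellTiter-Fluor fluorescence readout runs in the same wells as the luciferase assay.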

Experiment [11] concerns the target Progesterone receptor (Homo sapiens) (UniProt P06401). Briefly: qHTS assay to identify small molecule agonists of the progesterone receptor (PR) signaling pathway (AID 1346784; calls by dose curve; note: nearly all actives have a fitted effect of over 30% in size). Put shortly: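 Fluorescence from LiveBLAzer B/G FRET substrate cleavage (2 hr, RT) reported PR activation in PR-UAS-bla HEK 293T cells treated 16 hr at 37C/5% CO2 with compounds; medium contained 2% charcoal-stripped FBS.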

The target is the same in experiment [12]. The experiment in a line: qHTS assay to identify small molecule antagonists of the progesterone receptor (PR) signaling pathway (AID 1346795; active = well fitted inhibition curve with a large enough effect in the signal ratio in the repeat runs, not every such curve was filed as active; the % refers to the signal ratio). Put shortly:
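Fluorescence intensity measured 2 hr after adding beta-lactamase FRET substrate to PR-UAS-bla HEK293T cells that had been co-treated 16 hr with compound and 1 nM R5020 (final concentration) in 2% charcoal-stripped FBS.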

Experiment [13] can be described thus: qHTS assay to identify small molecule antagonists of the progesterone receptor (PR) signaling pathway - cell viability counter screen (AID 1346798). Note: nearly all actives have a fitted effect of over 50% in size. Note: potency is the fitted concentration of half-maximal effect. Put shortly:
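CellTiter-Glo luminescence; PR-UAS-bla HEK293T, 3,000 cells/well; compound + R5020, 16 hr, 37C/5% CO2; 30 min RT before read.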

Experiment [14] in a line: qHTS assay to identify small molecule agonists of the progesterone receptor (PR) signaling pathway - cell viability counter screen (AID 1346799; calls by dose curve; note: nearly all actives have a fitted effect of over 45% in size). Put shortly: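 In parallel with the beta-lactamase readout, cytotoxicity toward PR-UAS-bla HEK293T cells was measured by CellTiter-Glo luminescence following 16 hr compound incubation in 2% charcoal-stripped FBS medium.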
Experiment [15] can be described thus: qHTS assay to identify small molecule antagonists of the TGF-beta/Smad signaling pathway - cell viability counter screen (AID 1346824). Note: nearly all actives have a fitted effect of over 50% in size. An outline of the steps: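 Cytotoxicity counter-screen run in the same wells as the beta-lactamase Smad reporter read: CellTiter-Glo luminescence after 30 min at room temperature. HEK 293T SBE-bla cells had 5 hr compound exposure at 37 C with TGF-beta1 (0.25 ng/mL stock).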

Experiment [16] is described as follows: qHTS assay to identify small molecule agonists of the TGF-beta/Smad signaling pathway - cell viability counter screen (AID 1346829). Note: top concentration of the series differs between compounds; nearly all actives have a fitted effect of over 45% in size. Put shortly:
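Here the cytotoxicity of library compounds is measured in SBE-bla HEK 293T cells treated for 5 hr, using CellTiter-Glo added to wells already read for the beta-lactamase reporter.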

Experiment [17] can be described thus: qHTS assay to identify small molecule agonists of the TGF-beta/Smad signaling pathway (AID 1346859; active = well fitted activation curve with a large enough effect in the signal ratio in the repeat runs, not every such curve was filed as active; the % refers to the signal ratio; note: series mostly up to about 77 µM). An outline of the steps:
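After overnight seeding, SBE-bla HEK 293T cells are dosed with compounds in DMSO and kept 5 hr at 37 C, 5% CO2. LiveBLAzer-type FRET substrate is then applied for 2 hr at room temperature.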

For experiment [18], the target named is Thyrotropin-releasing hormone receptor (Homo sapiens) (UniProt P34981). Briefly: qHTS assay to identify small molecule antagonists of the thyrotropin-releasing hormone receptor (TRHR) signaling pathway (AID 1346877; active = well fitted inhibition curve with a large enough effect in the repeat runs, not every such curve was filed as active; note: series mostly up to about 51 µM). An outline of the steps: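 Screening used HEK293 cells engineered with TRHR, with a brief 5 min room-temperature compound exposure preceding addition of TRH to 1 nM. The read-out was kinetic calcium-dye fluorescence, concentration-response from 15 doses in triplicate.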

For experiment [19] the target is unchanged. Briefly: qHTS assay to identify small molecule agonists of the thyrotropin-releasing hormone receptor (TRHR) signaling pathway (AID 1346891; calls by dose curve;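 note: HEK293 cells expressing TRHR with calcium dye readout; series mostly up to about 58 µM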). Put shortly:
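Compounds were tested as agonists at 15 concentrations, in triplicate, on TRHR-Hek293 cells; calcium-sensitive dye fluorescence was recorded for 3 min following addition.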

Several values for one entry are separate records, joined by “and”; a condition that tells them apart may be missing. Equal entries are not always repeated. Results filed as inconclusive are left out. More than one record can exist for a structure, and the calls need not agree. Activity calls are given as the source filed them. Unless noted, calls come from the whole dose curve; as a rule, active = well fitted curve in the direction sought with a large enough effect in the repeat runs; inconclusive = weak or mixed curves; inactive = no such curve, though single readings can be large; an effect the other way counts as inactive or inconclusive.

Sequence of Estrogen receptor (Homo sapiens) (P03372 whole entry, looked up): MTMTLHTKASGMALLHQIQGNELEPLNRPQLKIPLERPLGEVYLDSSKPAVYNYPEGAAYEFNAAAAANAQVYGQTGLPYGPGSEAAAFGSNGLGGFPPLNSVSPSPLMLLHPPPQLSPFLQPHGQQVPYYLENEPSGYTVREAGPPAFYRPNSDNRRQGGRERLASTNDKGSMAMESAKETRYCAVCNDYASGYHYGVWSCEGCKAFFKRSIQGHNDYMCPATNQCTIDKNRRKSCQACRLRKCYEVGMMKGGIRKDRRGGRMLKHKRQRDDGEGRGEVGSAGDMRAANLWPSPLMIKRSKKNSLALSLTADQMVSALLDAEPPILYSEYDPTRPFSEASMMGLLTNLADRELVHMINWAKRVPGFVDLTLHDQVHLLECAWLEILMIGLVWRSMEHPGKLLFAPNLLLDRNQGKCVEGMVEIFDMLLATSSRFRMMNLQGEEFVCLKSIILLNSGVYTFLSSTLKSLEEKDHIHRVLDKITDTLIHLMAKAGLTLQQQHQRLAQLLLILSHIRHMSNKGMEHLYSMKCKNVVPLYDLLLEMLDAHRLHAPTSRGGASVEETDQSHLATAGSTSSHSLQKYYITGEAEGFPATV
Sequence of Estrogen receptor beta (Homo sapiens) (Q92731 whole entry, looked up): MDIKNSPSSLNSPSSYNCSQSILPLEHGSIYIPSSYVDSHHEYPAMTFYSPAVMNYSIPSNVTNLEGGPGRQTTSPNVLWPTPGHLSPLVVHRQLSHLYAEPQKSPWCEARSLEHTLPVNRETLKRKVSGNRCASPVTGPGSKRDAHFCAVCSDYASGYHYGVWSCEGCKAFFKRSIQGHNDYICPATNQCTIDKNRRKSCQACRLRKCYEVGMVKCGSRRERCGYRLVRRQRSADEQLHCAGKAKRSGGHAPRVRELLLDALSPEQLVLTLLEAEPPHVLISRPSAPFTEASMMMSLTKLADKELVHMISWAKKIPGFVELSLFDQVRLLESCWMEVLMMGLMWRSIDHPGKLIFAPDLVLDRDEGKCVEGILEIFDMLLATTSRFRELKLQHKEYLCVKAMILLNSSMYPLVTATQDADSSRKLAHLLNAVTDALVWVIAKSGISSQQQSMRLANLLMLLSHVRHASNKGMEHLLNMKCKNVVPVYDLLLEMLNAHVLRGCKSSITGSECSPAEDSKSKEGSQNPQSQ
Sequence of Progesterone receptor (Homo sapiens) (P06401 whole entry, looked up): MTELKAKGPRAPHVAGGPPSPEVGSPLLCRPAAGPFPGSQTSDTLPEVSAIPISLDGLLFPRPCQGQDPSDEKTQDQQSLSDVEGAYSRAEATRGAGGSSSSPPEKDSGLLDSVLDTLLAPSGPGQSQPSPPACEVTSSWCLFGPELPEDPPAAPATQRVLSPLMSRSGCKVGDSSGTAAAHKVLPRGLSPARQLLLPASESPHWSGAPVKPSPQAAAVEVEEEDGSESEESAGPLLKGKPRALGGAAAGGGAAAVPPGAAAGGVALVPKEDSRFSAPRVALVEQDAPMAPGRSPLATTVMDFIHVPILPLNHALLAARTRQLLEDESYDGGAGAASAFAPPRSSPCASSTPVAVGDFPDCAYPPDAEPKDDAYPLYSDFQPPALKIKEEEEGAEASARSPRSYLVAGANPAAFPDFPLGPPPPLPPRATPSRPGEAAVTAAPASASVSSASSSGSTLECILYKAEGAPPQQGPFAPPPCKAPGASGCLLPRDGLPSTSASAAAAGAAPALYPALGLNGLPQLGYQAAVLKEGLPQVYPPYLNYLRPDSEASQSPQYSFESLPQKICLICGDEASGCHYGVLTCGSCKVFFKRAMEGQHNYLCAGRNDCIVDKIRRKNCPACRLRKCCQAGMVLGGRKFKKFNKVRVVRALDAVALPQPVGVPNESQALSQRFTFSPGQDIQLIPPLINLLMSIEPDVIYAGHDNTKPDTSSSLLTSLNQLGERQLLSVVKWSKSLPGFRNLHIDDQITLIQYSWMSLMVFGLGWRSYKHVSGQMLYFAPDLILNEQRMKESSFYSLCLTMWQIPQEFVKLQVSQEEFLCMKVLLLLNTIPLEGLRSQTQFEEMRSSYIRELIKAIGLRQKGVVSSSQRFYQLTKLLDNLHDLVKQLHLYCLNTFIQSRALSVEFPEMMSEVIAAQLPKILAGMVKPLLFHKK
Sequence of Thyrotropin receptor (Homo sapiens) (P16473 whole entry, looked up): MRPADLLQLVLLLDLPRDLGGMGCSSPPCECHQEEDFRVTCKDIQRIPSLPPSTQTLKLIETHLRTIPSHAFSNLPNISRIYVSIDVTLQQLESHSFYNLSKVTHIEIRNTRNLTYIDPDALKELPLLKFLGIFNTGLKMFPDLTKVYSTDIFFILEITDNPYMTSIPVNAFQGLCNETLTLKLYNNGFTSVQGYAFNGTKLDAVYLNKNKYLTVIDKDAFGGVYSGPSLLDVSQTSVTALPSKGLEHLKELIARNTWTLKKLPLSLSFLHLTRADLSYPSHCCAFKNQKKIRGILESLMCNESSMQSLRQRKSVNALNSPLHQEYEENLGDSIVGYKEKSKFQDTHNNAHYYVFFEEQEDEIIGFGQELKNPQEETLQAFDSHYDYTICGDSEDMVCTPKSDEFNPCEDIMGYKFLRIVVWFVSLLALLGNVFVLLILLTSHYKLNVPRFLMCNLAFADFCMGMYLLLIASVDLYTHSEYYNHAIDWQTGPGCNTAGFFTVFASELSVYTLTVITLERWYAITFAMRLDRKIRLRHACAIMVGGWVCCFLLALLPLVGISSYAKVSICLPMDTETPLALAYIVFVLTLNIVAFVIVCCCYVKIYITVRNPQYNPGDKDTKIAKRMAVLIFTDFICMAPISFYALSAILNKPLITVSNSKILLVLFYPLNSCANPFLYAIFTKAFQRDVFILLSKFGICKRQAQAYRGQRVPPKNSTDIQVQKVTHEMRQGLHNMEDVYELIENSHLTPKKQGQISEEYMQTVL
Sequence of Thyrotropin-releasing hormone receptor (Homo sapiens) (P34981 whole entry, looked up): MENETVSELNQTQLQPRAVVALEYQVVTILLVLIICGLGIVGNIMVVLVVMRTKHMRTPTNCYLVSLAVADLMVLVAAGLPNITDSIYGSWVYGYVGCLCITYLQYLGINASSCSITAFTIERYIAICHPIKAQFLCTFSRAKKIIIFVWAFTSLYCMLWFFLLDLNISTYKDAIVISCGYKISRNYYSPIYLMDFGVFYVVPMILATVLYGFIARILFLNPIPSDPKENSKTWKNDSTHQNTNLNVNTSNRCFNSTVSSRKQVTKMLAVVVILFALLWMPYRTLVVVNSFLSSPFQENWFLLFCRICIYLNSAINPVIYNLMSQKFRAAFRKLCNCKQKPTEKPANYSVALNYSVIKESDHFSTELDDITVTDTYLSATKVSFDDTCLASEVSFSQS

In the case of `CCCCC(CC)COCC1CO1` (configuration not stated), the Potency result in experiment [1], in experiment [2], in experiment [3], in [4], in experiment [5] and in experiment [6] was “inactive” each time. Also, the Potency entry in experiment [7], in experiment [9], in experiment [10], in [11], in [12] and in [13] was “inactive” throughout. Also, the Potency entry in [14], in experiment [15], in experiment [16], in experiment [18] and in experiment [19] was “inactive” in each case. In addition, the outcome in experiment [8] and in experiment [17] was inactive.

Consider `Nc1ccc(S(=O)(=O)Nc2cnc3ccccc3n2)cc1`, for which the Potency result in experiment [1], in experiment [2], in experiment [3], in experiment [4], in [5] and in experiment [6] was “inactive” in each case. Moreover, the Potency entry in experiment [9], in [10], in experiment [11], in experiment [12], in experiment [13] and in experiment [14] was “inactive” throughout. In addition, the Potency entry in [15] and in experiment [16] was “inactive” throughout. The outcome in experiment [8] and in experiment [17] was inactive.

Consider `COc1c(Cl)c(Cl)c(Cl)c(Cl)c1Cl`, for which the Potency entry in [1], in [2], in experiment [3], in experiment [4], in experiment [5] and in experiment [6] was “inactive” throughout. Also, the Potency result in experiment [9], in experiment [10], in experiment [11], in experiment [12], in [13] and in experiment [14] was “inactive” throughout. The Potency result in experiment [15], in experiment [16], in experiment [18] and in experiment [19] was “inactive” in each case. The call in experiment [8] and in experiment [17] was inactive.

As to `NC=O`, the Potency result in [1], in [2], in experiment [3], in experiment [4], in experiment [5] and in [6] was “inactive” throughout. For the same molecule, the Potency entry in [10], in experiment [11], in experiment [12], in experiment [13], in [15] and in [16] was “inactive” throughout. Moreover, the result in experiment [17] was inactive.

On to `Cc1ncc[nH]1`, for which the Potency result in experiment [1], in [2], in experiment [3], in experiment [4], in experiment [5] and in [6] was “inactive” throughout. The Potency result in experiment [9], in experiment [10], in experiment [11], in experiment [12], in [13] and in [14] was “inactive” in each case. Moreover, the Potency result in [15] and in experiment [16] was “inactive” throughout. For the same molecule, the outcome in experiment [8] and in experiment [17] was inactive.

Regarding `CCCCc1oc2ccccc2c1C(=O)c1cc(I)c(OCCN(CC)CC)c(I)c1`, the Potency in experiment [1] was 43.6 µM (active) and inactive; in experiment [3] it was 21.9 µM (active) and 26.6 µM (active); in experiment [4] it was 43.6 µM (active) and 33.5 µM (active); in experiment [5], 19.5 µM (active) and 29.8 µM (active); in experiment [6], 19.5 µM (active) and 26.6 µM (active); in [13], 24.5 µM (active) and 11.9 µM (active). For the same molecule, the Potency entry in [2], in experiment [7], in experiment [9], in [10], in [11] and in experiment [15] was “inactive” each time. The Potency result in experiment [18] and in [19] was “inactive” each time. Besides, the molecule was classed as inactive in [8] and in [17].

On to `CC(=O)CC/C=C(\C)CCC=C(C)C`, for which the Potency result in experiment [1], in experiment [2], in [3], in experiment [4], in experiment [5] and in experiment [6] was “inactive” each time. In addition, the Potency entry in experiment [7], in experiment [9], in experiment [10], in experiment [11], in [12] and in [13] was “inactive” in each case. Moreover, the Potency result in experiment [14], in experiment [15], in [16], in [18] and in experiment [19] was “inactive” in each case. For the same molecule, the call in experiment [8] and in experiment [17] was inactive.
